# Experimental data taken from article PMC5540273 (PLoS ONE, 2017).
# Read-outs that look alike come from different tables or passages of the source.
# Experiments:
# DCAMKL2 = test system: T1, DCAMKL2; conditions: concentration: 1 μM,replicates: in singlicate; n = 1
# T1 construct: gene DCLK2
# DCAMKL3 = test system: T2, DCAMKL3; conditions: concentration: 1 μM,replicates: in singlicate; n = 1
# T2 construct: gene DCLK3
# DDR1 = conditions: concentration: 1 μM,replicates: in singlicate; n = 1
# DDR2 = conditions: concentration: 1 μM,replicates: in singlicate; n = 1
# DLK = test system: T3, DLK; conditions: concentration: 1 μM,replicates: in singlicate; n = 1
# T3 construct: gene MAP3K12
# DMPK2 = test system: T4, DMPK2; conditions: concentration: 1 μM,replicates: in singlicate; n = 1
# T4 construct: gene CDC42BPG
# DMPK = conditions: concentration: 1 μM,replicates: in singlicate; n = 1
# DRAK1 = test system: T5, DRAK1; conditions: concentration: 1 μM,replicates: in singlicate; n = 1
# T5 construct: gene STK17A
# DRAK2 = test system: T6, DRAK2; conditions: n = 1
# T6 construct: gene STK17B
# DYRK1A = conditions: concentration: 1 μM,replicates: in singlicate; n = 1
# [1] = concentration: 1 μM,replicates: in singlicate
# 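Note: KINOMEscan kinase panel screen.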
SMILES,%Inh (DCAMKL2) [%],%Inh (DCAMKL3) [%],%Inh (DDR1) [%],%Inh (DDR2) [%],%Inh (DLK) [%],%Inh (DMPK2) [%],%Inh (DMPK) [%],%Inh (DRAK1) [%],%Inh (DRAK2; [1]) [%],%Inh (DYRK1A) [%],%Inh (DRAK2; 1 µM) [%]
CCn1c(-c2nonc2N)nc2cncc(Br)c21 [SB-738004],2,7,0,39,43,10,0,5,0,98,
O=C(Nc1n[nH]c2cc(-c3ccco3)ccc12)C1CC1 [SB-737447],1,0,0,0,0,0,0,27,0,16,
CS(=O)(=O)Nc1ccc(-c2ccnc3[nH]ccc23)cc1 [GSK993273],0,0,0,0,83,13,51,99.2,20,88,
COc1ccc(Nc2nccc(N3CCC(NC(=O)c4cccc(C#N)c4)C3)n2)cc1 (centres unmarked) [GSK1379730],0,0,0,12,40,0,0,2,0,22,
COc1cc(Nc2nccc(N3CCC(NC(=O)c4cccc(C#N)c4)C3)n2)cc(OC)c1OC (centres unmarked) [GSK1379751],0,0,0,24,30,1,0,20,4,0,
CCOC(=O)N1CCC(n2cnc(-c3ccc(F)cc3)c2-c2ccnc(N)n2)CC1 [SB-219952],15,18,83,60,0,39,22,0,0,2,
COC(=O)c1cccc(NC(=O)NC2CCN(c3ccnc(NCc4ccc(F)cc4)n3)CC2)c1 [GSK1379860],18,3,18,0,17,12,0,0,34,18,
CC(=O)Nc1ccc(-c2cc3ncnc(SCC(=O)O)c3s2)cc1,24,12,0,10,2,0,7,97.9,,66,100
OCCn1cc(-c2cnc3nnn(Cc4ccc5ncccc5c4)c3n2)cn1,0,0,0,4,0,0,0,10,12,0,
Cn1ccc2ncnc(Oc3ccc(NC(=O)Nc4cncc(C(F)(F)F)c4)c(Cl)c3)c21,0,0,100,99.9,0,0,0,0,0,0,
Cn1cc(-c2cccc3c(N)c(C(N)=O)nnc23)cn1,13,23,0,0,27,7,0,79,12,56,
Cc1cccc2c(-c3ccncc3)c(-c3ccc(F)cc3)nn12.Cl [GW461487],0,0,54,41,27,43,0,7,0,10,
Cc1ccc(Nc2ccnc(Nc3ccc4c(c3)CS(=O)(=O)C4)n2)cc1O.Cl [GW579362],0,0,86,78,78,30,0,45,57,38,
Cc1cccc(-c2nc(Nc3ccncc3)c3sccc3n2)n1 [GW869641],21,18,55,66,0,98.5,18,2,13,20,
CCCC(=O)Nc1n[nH]c2ncccc12 [SB-601436],0,0,0,0,0,0,0,2,0,0,
COc1cccc(C2=C(Nc3cccc(Cl)c3)C(=O)NC2=O)c1 [SB-341556],0,31,16,0,0,0,6,0,0,55,
CC(C)S(=O)(=O)N1CCN(Cc2ccc3c(c2)nc(NC(=O)c2ccsc2)n3C[C@H](O)c2ccccc2)CC1 [GW635815],0,9,46,19,69,0,0,72,11,48,
